Screens: PubChem BioAssay, National Center for Advancing Translational Sciences (NCATS)
An excerpt weighted towards active compounds, which were near 5.7% of everything screened.
HP1b chromo inh – HTS for Inhibitors of HP1-beta Chromodomain Interactions with Methylated Histone Tails; Chromobox protein homolog 1 (Homo sapiens), P83916; AlphaScreen HP1-beta / biotin-H3K9me3 peptide binding; Potency, µM (top dose mostly 114 µM), usual class: inhibitors; 390,000 tested, 0.56% active; also: nearly all actives have a fitted effect of over 70% in size
Target sequence (P83916 whole entry, looked up): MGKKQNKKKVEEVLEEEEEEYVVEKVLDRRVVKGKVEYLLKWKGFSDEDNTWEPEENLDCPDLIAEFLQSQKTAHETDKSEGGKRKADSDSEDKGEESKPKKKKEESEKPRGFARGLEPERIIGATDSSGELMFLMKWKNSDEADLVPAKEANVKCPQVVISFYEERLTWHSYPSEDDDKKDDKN
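HP1-beta protein (50 nM final) preincubated 30 min at room temperature with biotinylated H3(1-18)K9me3 peptide (50 nM) in PBS pH 7.4, 0.01% Tween-20, then compound added for 30 min. AlphaScreen streptavidin donor/nickel chelate acceptor beads (10 ug/mL final), 30 min dark, luminescence read.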
BAZ2B inh – qHTS Assay for Inhibitors of BAZ2B | 360,000 tested, 4.4% active | AID 504333, 2011 | Bromodomain adjacent to zinc finger domain protein 2B (Homo sapiens), Q9UIF8 | AlphaScreen BAZ2B-H3K14Ac peptide displacement | Potency, µM (series often up to 114 µM), actives largely listed as inhibitors; also: nearly all actives have a fitted effect of over 60% in size
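AlphaScreen luminescence quantifies BAZ2B engagement of H3K14Ac peptide; the protein and biotinylated peptide are both at 50 nM final, buffer PBS pH 7.4 with 0.01% Tween-20, all steps at room temperature.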
JMJD2A Tudor inh – qHTS Assay for Inhibitors of JMJD2A-Tudor Domain; 390,000 tested, 4.4% active; Lysine-specific demethylase 4A (Homo sapiens), O75164; AlphaScreen JMJD2A-Tudor / H3K4me3 peptide binding; AID 504339, 2011; Potency, µM (doses to about 114 µM), hits mostly inhibitors; also: nearly all actives have a fitted effect of over 50% in size
PI5P4K alpha inh – qHTS for Inhibitors of phosphatidylinositol 5-phosphate 4-kinase (PI5P4K) | Phosphatidylinositol 5-phosphate 4-kinase type-2 alpha (Homo sapiens), P48426 | PI5P4Kalpha enzyme, ADP-Glo luminescence, 60 min; stronger effect = lower value | max response, % | 330,000 tested, 1.2% active | AID 652105, 2013; active = max response of -50% or lower; inconclusive = between -30% and -50%; inactive = -30% or higher; also: value at the top dose of about 77 µM
Target sequence (P48426 whole entry, looked up): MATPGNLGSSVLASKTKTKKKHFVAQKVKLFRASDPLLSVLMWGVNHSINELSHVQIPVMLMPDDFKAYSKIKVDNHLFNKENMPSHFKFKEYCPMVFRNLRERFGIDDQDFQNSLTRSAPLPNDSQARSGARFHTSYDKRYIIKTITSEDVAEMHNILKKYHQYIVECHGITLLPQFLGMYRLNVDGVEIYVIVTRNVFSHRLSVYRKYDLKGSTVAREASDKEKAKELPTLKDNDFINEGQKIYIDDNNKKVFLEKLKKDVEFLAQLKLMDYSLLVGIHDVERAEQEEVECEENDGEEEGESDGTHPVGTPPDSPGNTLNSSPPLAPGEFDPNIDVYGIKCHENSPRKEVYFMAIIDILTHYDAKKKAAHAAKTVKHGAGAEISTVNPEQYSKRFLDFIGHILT
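Luminescence from ADP-Glo served as readout of PI5P4Kalpha activity in a qHTS format. Reaction: enzyme, substrate, compound, ATP at 5 microM final, 60 min at RT.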
L3MBTL1 block – qHTS Assay for the Inhibitors of L3MBTL1 | Lethal(3)malignant brain tumor-like protein 1 (Homo sapiens), Q9Y468 | AlphaScreen L3MBTL1–H3K9me1 peptide binding | Potency, µM (titrated, usually from 57.1 µM), usual class: inhibitors | 230,000 tested, 0.66% active | AID 485360, 2010; also: nearly all actives have a fitted effect of over 60% in size
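L3MBTL1 (50 nM) pre-complexed 30 min with biotinylated H3(1-15)K9me1 peptide (75 nM), then compounds added for 30 min at room temperature; AlphaScreen streptavidin donor/nickel chelate acceptor beads (10 ug/mL final) read after 30 min dark incubation.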
JMJD2E inh – qHTS Assay for Inhibitors of Human Jumonji Domain Containing 2E (JMJD2E) | JMJD2E catalytic domain, FDH-coupled NADH fluorescence (FDH is formaldehyde dehydrogenase) | Potency, µM (series often up to 57.1 µM), usual class: inhibitors | 230,000 tested, 1.6% active | AID 2147, 2009; active = well fitted inhibition curve with a large enough effect, not every such curve was filed as active; inconclusive = small, poorly fitted or top-dose-only effect, or another doubt; inactive = no such curve, though single readings can be large or run the other way; also: nearly all actives have a fitted effect of over 50% in size
Hits are given with their value; . = inactive; ? = inconclusive; / = no result shown; ! = not active in a repeat; [ ] = another dose, or the depositor's remark. Unless noted, calls follow the shape of the dose curve; as a rule, active = well fitted inhibition curve with a large enough effect; inconclusive = small, poorly fitted or top-dose-only effect; inactive = no such curve, though single readings can be large or run the other way.

SMILES	HP1b chromo inh	BAZ2B inh	JMJD2A Tudor inh	PI5P4K alpha inh	L3MBTL1 block	JMJD2E inh
COC(=O)c1cn(NC(=O)c2ccc(OC)c(OC)c2)c(=O)c2ccccc12	.	.	.	.	.	.
O=C(Nc1ccc([N+](=O)[O-])cc1)c1cccc([N+](=O)[O-])c1	/	/	/	.	/	/
CCCc1ccc(OC(C)C(=O)Nc2sc3c(c2C(=O)OC)CCCCC3)cc1 (configuration not stated)	?	.	.	/	/	/
CC(C)c1ccc(/C=C2\SC(=S)N(CC(=O)NCCCN3CCOCC3)C2=O)cc1	?	32µM	?	.	/	/
Cc1oc2c(O)c(O)ccc2c(=O)c1-c1ccccc1	.	?	8.91µM	.	/	12.6µM
COc1ccc(CCNC(=O)c2cnn(-c3ccc(F)cc3)c2C2CCN(C(=O)OC(C)(C)C)CC2)c(OC)c1	.	.	?	/	/	/
Cc1ccc(Cl)cc1Nc1nc(N2CCOCC2)nc(N2CCOCC2)n1	.	?	.	.	/	/
COc1cccc(CN2C(=O)c3ccccc3Sc3ccc(C(=O)NCCc4ccc(C)cc4)cc32)c1	.	/	.	/	/	/
CCOC(=O)c1ccc(NC(=O)c2c(NCc3cccs3)sc3c2CCCCC3)cc1	.	?	56µM	/	/	/
CCOc1ccc(-c2nnc(Nc3ccc(S(N)(=O)=O)cc3)c3ccccc23)cc1	.	.	.	/	/	/
CC(NNC(=S)N1CCN(c2ccccn2)CC1)c1nccc2ccccc12 (configuration not stated)	25.1µM	/	20µM	.	/	/
CCOC(=O)c1c(CN(C)C)n(C)c2c(O)c(N=NC(N)=O)c3ccc(Br)cc3c12	.	.	35µM	.	/	/
CS(=O)(=O)N1CCC(C(=O)O)CC1	.	5.62µM	.	/	/	.
CCn1c(C)cc(/C=C2/NC(=O)N(c3ccccc3)C2=O)c1C	.	?	?	.	.	25µM
CCCCc1ccc(/C=C(\C#N)C(N)=S)s1	25.1µM	44.7µM	35.5µM	.	.	.
CCOC(=O)c1sc(=S)[nH]c1C	?	/	14µM	.	/	/
O=C(NCCCn1ccnc1)/C(=C\c1ccc(Br)cc1)NC(=O)c1ccccc1	.	.	?	.	/	/
Cc1ccccc1Cc1c(C)nc2nc(SCC(=O)NCCc3ccc(Cl)cc3)nn2c1C	.	.	.	/	/	/
O=C(O)CNC(=O)CC1S/C(=N/N=C2/NC(=O)CS2)NC1=O (configuration not stated)	.	20µM	22.4µM	?	/	.
Cc1cccc(NC(=O)CN2C(=O)N/C(=C\c3ccc(-c4cccc(C(=O)O)c4)o3)C2=O)c1	.	.	.	?	/	?
Cc1ccc(CNc2ccc(O)cc2)cc1	.	32µM	50µM	?	25µM	11µM
CCOC(=O)Cc1nn2c(=O)cc(C)nc2s1	.	79.4µM	.	.	.	.
Cc1ccc(-n2c3c(cc(-c4nc(-c5ccc(Cl)cc5)cs4)c2=O)C(=O)CC(C)(C)C3)cc1C	.	.	.	/	/	/
CCc1ccc(Nc2ccc(S(=O)(=O)N3CCOCC3)cc2[N+](=O)[O-])cc1	?	11.2µM	11.2µM	.	?	.
OCC[C@@H]1C[C@H](O)[C@@H](O)[C@]2(OCc3cc(C(F)(F)F)ccc32)O1	/	/	/	.	/	/
SMILES	HP1b chromo inh	BAZ2B inh	JMJD2A Tudor inh	PI5P4K alpha inh	L3MBTL1 block	JMJD2E inh
C/C(CC(=O)N1CCN(C=O)CC1)=N\NC(=O)c1ccc([N+](=O)[O-])cc1	.	.	.	.	.	.
Cc1ccc(-n2c(Cc3cccc4ccccc34)n[nH]c2=S)c(C)c1	.	.	.	.	.[11.4 µM]	.
CCOC(=O)C1CCN(CC(=O)Nc2ccc(OC)c(Cl)c2)CC1	?	50µM	2.8µM	.	.	?
N#C/C(=C/c1ccc(F)cc1)S(=O)(=O)c1ccccc1	.	.	.	.	.	.
O=C(N/N=C/c1ccc(Cl)cc1Cl)c1cccc(N2CCCC2=O)c1	.	.	.	.	/	/
c1ccc(OCCCCN2CCOCC2)cc1	.	.	.	/	/	.
Cc1cc(C)cc(NC(=O)CSc2nc(-c3cccc(Cl)c3)nc3c2Cc2c(CO)cnc(C)c2O3)c1	.	50.1µM	.	/	/	/
O=C(CSc1nnc(CNC(=O)c2c(F)cccc2F)o1)NCc1ccco1	.	70.8µM	.	?	/	/
O=C(CC1c2ccccc2Oc2ccccc21)Nc1ccccc1C(F)(F)F	.	.	.	.	.	.
Cc1ccc(S(=O)(=O)N2CCN(C(=O)CN3CCN(c4ccc(O)cc4)CC3)CC2)cc1	?	/	45µM	.	/	/
CN1CCN(C2=C(NS(=O)(=O)c3cccs3)C(=O)c3ccccc3C2=O)CC1	.	.	.	.	.	.
CC(C)CC(=O)Nc1ccc(C(=O)NNC(=S)NC(=O)C2CCCCC2)cc1	.	.	89µM	/	.	?
CCN1C(=O)/C(=C\c2ccc(-c3ccc([N+](=O)[O-])cc3OC)o2)SC1=Nc1cccc(C(=O)O)c1	28.2µM	50.1µM	56.2µM	-50.2	?	.
COC(=O)c1cn(NC(=O)c2cnccn2)c(=O)c2ccccc12	.	7.08µM	11.2µM	.	.	?
